# Compound activity as filed in PubChem BioAssay.
# TGFb inhibitor – qHTS for Inhibitors of TGF-b | HepG2 CAGA-GFP TGF-b/SMAD3 reporter, GFP fluorescence, 18 h; TGF-beta stimulated, 500 pg/mL final | Potency, µM (highest dose often 46.1 µM), without a hit: at the highest dose activity, negative = inhibition, hits mostly inhibitors | hit rate 1.2% among 410,000; further: potency means the concentration at half of the fitted maximal effect; on the % scale 0 is the no-effect control and ±100 the full control effect; nearly all actives have a fitted effect of over 65% in size
#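 HEPG2 CAGA-GFP reporter cells (1000/well, DMEM with 1% FBS) received compounds, then recombinant TGF-beta at 500 pg/mL final for 18 hours at 37 degrees C. Per-cell GFP summed per well was normalised to unstimulated and stimulated DMSO controls before curve fitting.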
# DRD3 agonist – qHTS of D3 Dopamine Receptor Agonist: qHTS; D(3) dopamine receptor (Homo sapiens), P35462; D3R DiscoveRx beta-arrestin cells, luminescence, 90 min; max activation, %; hit rate 0.58% among 410,000; AID 652048, 2013; in the data active means max activation above about 30%; further: 0% is about no effect
# Target sequence (P35462 whole entry, looked up): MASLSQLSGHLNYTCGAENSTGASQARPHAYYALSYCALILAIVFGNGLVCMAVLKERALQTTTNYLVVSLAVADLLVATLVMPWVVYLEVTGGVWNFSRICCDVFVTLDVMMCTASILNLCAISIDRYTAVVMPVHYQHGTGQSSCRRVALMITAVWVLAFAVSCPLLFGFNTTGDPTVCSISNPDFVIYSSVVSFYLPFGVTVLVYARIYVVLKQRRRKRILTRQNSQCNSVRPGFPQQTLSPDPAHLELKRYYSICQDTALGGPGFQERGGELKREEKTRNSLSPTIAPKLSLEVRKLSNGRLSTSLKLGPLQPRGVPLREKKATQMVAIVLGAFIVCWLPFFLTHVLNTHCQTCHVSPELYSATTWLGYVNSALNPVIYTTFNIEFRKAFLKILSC
#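 Cells at 1500/well, incubated overnight, then treated with pinned compounds (dopamine as control) for 90 min at 37 degrees C. DiscoveRx reagent added for 30 - 60 minutes at room temperature; luminescence read.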
# HepG2 tox – qHTS for Inhibitors of TGF-b: Cytotox Counterscreen | HepG2 CAGA-GFP viability, ATP luminescence, 18 h | Potency, µM (top dose mostly 46.1 µM), for the others: top-dose activity change, negative = cytotoxicity, most hits filed as cytotoxic | hit rate 0.76% among 410,000 | AID 588856, 2011; further: potency means the concentration at half of the fitted maximal effect
#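 HepG2 CAGA-GFP cells (1000/well, DMEM with 1% FBS) received compound, then TGF-beta at 500 pg/mL final, and were incubated 18 hours at 37 degrees C. Viability was read by CellTiter-Glo luminescence. Media-only wells were set as complete cell-killing and DMSO as no toxicity.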
# D3 antag – qHTS of D3 Dopamine Receptor Antagonist: qHTS | D(3) dopamine receptor (Homo sapiens), P35462 | D3R cells, DiscoveRx beta-arrestin luminescence, antagonist mode; stronger effect = lower value | max response, negative = inhibition, % | hit rate 2.5% among 360,000; in the data active means max response below about -50%; inconclusive means no clear call, values can overlap the other calls; further: on the % scale 0 is the no-effect control and ±100 the full control effect
#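 Cells plated overnight at 1500 cells/well, then exposed to library compounds with dopamine controls for 90 minutes at 37 degrees C. DiscoveRx reagent added for 30–60 minutes at room temperature; luminescence read, quantitative HTS format.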
# ATXN2 expr inh – Primary qHTS for Inhibitors of ATXN expression | Potency, µM (titrated, usually from 57 µM), for the others: top-dose activity change, negative = inhibition, usual class: inhibitors | hit rate 0.72% among 360,000 | AID 1745845, 2022 | HEK-293 ATXN2-luciferase reporter, luminescence, 24 h; further: potency means the concentration at half of the fitted maximal effect; on the % scale 0 is the no-effect control and ±100 the full control effect; nearly all actives have a fitted effect of over 55% in size
#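 ATXN2-luciferase reporter cells (luciferase flanked by upstream and downstream ATXN2 gene portions) were treated 24 h at 37 °C with compounds at up to 57 uM. SteadyGlo luminescence gave expression; GF-AFC fluorescence gave viability.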
# S2 tox – Viability Counterscreen for Primary qHTS for Inhibitors of ATXN expression; S2 cells (HEK-293 line with an ATXN2-luciferase reporter) viability, CellTiter-Fluor protease fluorescence, 24 h; Potency, µM (titrated, usually from 56.7 µM), most hits filed as cytotoxic; hit rate 0.49% among 400,000; AID 651635, 2014; further: potency means the concentration at half of the fitted maximal effect; nearly all actives have a fitted effect of over 40% in size
# The depositor's hits bear a star; i = inactive; ? = inconclusive; / = not tested or not shown; ! = not active in a repeat. Rows were chosen to be rich in hits. Some 4.7% of all compounds tested hit in one or more screens of this group. Unless noted, the call rests on the fitted dose curve; in most records, active means well fitted curve in the direction sought with a large enough effect; inconclusive means small, poorly fitted or top-dose-only effect, or another doubt; inactive means no such curve, though single readings can be large; an effect the other way counts as inactive or inconclusive.
SMILES,TGFb inhibitor,DRD3 agonist,HepG2 tox,D3 antag,ATXN2 expr inh,S2 tox
CCN1CCN(Cc2cccc(Oc3ccccc3)c2)CC1,15%,-28,-11%,-52*,-9%,i
COC(=O)c1ccc2nc(C3CCCCC3)c(CC(C)(C)C)n2c1,?,-4,10µM*,7,?,/
Clc1nssc1=Nc1ccc(Br)cc1,?,5,-31%,5,-30%,?
Cc1ccccc1CN1C(=O)C(O)(CC(=O)c2cccc(Br)c2)c2ccccc21 (stereo unspecified),13µM*,2,13µM*,/,/,/
CC(C)Cn1c([N+](=O)[O-])nc2c1c(=O)[nH]c(=O)n2C,?,-10,11µM*,-13,?,/
O=S(=O)(c1ccc(-c2cnc(C3CC3)o2)cc1)N1CCN(c2ccc(F)cc2)CC1,?,-19,-28%,/,-2%,i
Cc1cn2c(=O)cc(COC(=O)c3cccc(NC(=O)c4ccccc4Cl)c3)nc2s1,-19%,7,-3%,/,/,/
Cc1ccc(NC(=S)N2CCN(Cc3ccccc3)CC2)cc1,11%,3,1%,0,4%,i
Cc1cccnc1-c1cccc2c1OC(CNC(=O)/C=C/c1cccs1)C2 (stereo unspecified),/,/,/,/,/,i
CC(C)c1nc(CN(C)C(=O)N[C@H](C(=O)N[C@@H](Cc2ccccc2)C[C@H](O)[C@H](Cc2ccccc2)NC(=O)OCc2cncs2)C(C)C)cs1,/,-14,/,/,27µM*!,?
Cn1cc(CN(C(=O)Nc2ccccc2)C2CCCCC2)c2ccccc21,?,-10,16µM*,/,?,?
CC(C)=CCNc1ncnc2c1ncn2[C@@H]1O[C@H](CO)[C@@H](O)[C@H]1O,/,/,/,/,-24%,?
O=c1c2c3c(sc2nc2n1CCC2)CCC3,-1%,-1,0%,-52*,1%,i
Fc1ccccc1N1CCN(C(c2ccccn2)c2nnnn2C2CCCCC2)CC1 (stereo unspecified),-4%,0,-1%,5,5%,i
CCCCCN1CSC(=S)N(Cc2ccccc2)C1,10µM*,7,-9%,-5,-30%,?
c1ccc(NC2=NCCN2CCCC2CCCC2)cc1,1%,-63,-17%,?,-10%,i
CCN(CC)C(=O)c1sc(NC(=O)Cc2cccs2)c(C#N)c1C,-1%,2,-1%,18,1%,i
CCN(CC)c1ccc(N=Cc2c(C)[nH]c3ccccc23)cc1,11µM*,-10,2.8µM*,-23,-1%,i
C[C@@H]1CN([C@H](C)CO)C(=O)c2cc(Br)cnc2O[C@H]1CN(C)Cc1cccnc1,13%,-10,-11%,0,-7%,i
Cc1ccccc1NC(=O)c1cc(S(=O)(=O)c2ccccc2)ccc1Cl,?,-8,-10%,-52*,-18%,i
CCOc1ccc2nc(N3CCCC(C(=O)NCCc4ccc(OC)cc4OC)C3)sc2c1 (stereo unspecified),18µM*,8,-53%,/,/,/
O=C(COC(=O)c1ccc(Cl)nc1)NCc1ccc(F)cc1,-2%,-8,14%,-50*,3%,i
O=[N+]([O-])c1cc(S(=O)(=O)Oc2ccccc2)ccc1Cl,?,-18,8.9µM*,8,11%,i
